Reference: PubChem BioAssay AID1259374 (The Scripps Research Institute Molecular Screening Center, 2018)
Several values for one entry are separate records, joined by “and”; a condition that tells them apart may be missing. Equal entries are not always repeated. Out of some 650,000 compounds screened, about 5,900 (0.91%) were called active. Rule as the data show it: active = inhibition above about 50%; inactive = the rest. For the sample, actives were picked, then their nearest neighbours and some compounds at random. Where a structure was tested more than once in an assay, its records may differ in their call.

molecular target: Microphthalmia-associated transcription factor (Homo sapiens) (UniProt O75030); test: MITF inhibitors, primary screen, biochemical, AlphaScreen, human (AID 1259374); settings: AlphaScreen MITF homodimerization, bead proximity signal; at 2.6 µM; stronger effect = higher value;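 also: 0% = vehicle wells with protein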
Sequence (O75030 whole entry, looked up): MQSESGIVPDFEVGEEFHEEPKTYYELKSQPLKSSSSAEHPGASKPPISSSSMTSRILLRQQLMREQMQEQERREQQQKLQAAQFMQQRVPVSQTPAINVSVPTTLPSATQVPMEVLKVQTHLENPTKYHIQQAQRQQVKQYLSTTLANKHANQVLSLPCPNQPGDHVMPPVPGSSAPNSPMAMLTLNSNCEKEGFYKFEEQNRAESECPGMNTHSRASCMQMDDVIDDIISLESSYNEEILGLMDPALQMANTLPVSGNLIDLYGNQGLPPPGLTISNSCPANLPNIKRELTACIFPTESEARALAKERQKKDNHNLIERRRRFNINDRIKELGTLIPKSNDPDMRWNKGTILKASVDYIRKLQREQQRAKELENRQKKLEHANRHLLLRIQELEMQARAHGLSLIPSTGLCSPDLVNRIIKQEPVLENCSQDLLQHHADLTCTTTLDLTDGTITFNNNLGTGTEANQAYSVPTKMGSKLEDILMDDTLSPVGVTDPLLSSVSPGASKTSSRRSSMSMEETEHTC

Structure (SMILES) | inhibition
Cc1nc2sc(C(c3ccco3)N3CCC4(CC3)OCCO4)c(O)n2n1 (centres undefined) | 13.4% (inactive)
Cc1ccc(S(=O)(=O)N2CCN(Cc3ccc(F)cc3)CC2)cc1 | 49.5% (inactive)
CCNc1nc(NC(C)C)nc(OCCOC(C)=O)n1 | -3.21% (inactive)
NS(=O)(=O)c1ccc(O)c2ccccc12 | 13.7% (inactive)
CC(=O)N1C(=O)C(=O)c2cc(Cl)ccc21 | -11.3% (inactive)
COc1cc(CN2CCN(Cc3ccccc3Cl)CC2)cc(OC)c1OC | 74.9% (active)
COC(=O)c1ccccc1NS(=O)(=O)c1ccc2[nH]c(=O)ccc2c1 | 6.38% (inactive)
O=C(CSc1nc(Nc2ccc(F)cc2)c2ccccc2n1)c1ccc(Cl)cc1 | 10.1% (inactive)
COc1cc(Br)cc(CN2CCCN(C)CC2)c1O | 7.81% (inactive)
CCCn1c(SCC(=O)Nc2ccc(C(C)=O)cc2)n[nH]c1=O | -6.45% (inactive)
C/C(=N\Nc1ccc(Cl)c(C(=O)O)c1)c1ccc([N+](=O)[O-])cc1 | 0.79% (inactive)
CCS(=O)(=O)N1CCN(c2cccc(Cl)c2)CC1 | -3.13% (inactive)
Oc1ccc(/C=N/Nc2ccccc2Cl)c(O)c1O | 56.2% (active)
N#Cc1c(-n2ncnc2-c2ccccc2)sc2c1CCCC2 | -14.9% (inactive)
COc1ccc(CN2CCN(C3CCC(C)CC3)CC2)c(OC)c1OC (centres undefined) | 63.1% (active)
Cc1nn(C(=O)N2CCOCC2)c(C)c1Br | 13.6% (inactive)
COc1ccccc1CN1CCN(S(=O)(=O)c2ccc([N+](=O)[O-])cc2)CC1 | 39.9% (inactive)
CSc1ccc(CN2CCN(C(=O)c3cccc(F)c3)CC2)cc1 | 34.1% (inactive)
CSc1ccccc1N1C(=O)[C@@H]2C[C@H]1CN2C(=O)CCc1ccc2c(c1)OCO2 | -0.38% (inactive)
N#CCN1C(=O)C(=O)/C(=C(/O)c2ccccc2)C1c1ccccn1 (centres undefined) | 19.8% (inactive)
CCN1CCN(Cc2c(O)ccc3cc(-c4ccccc4)c(=O)oc23)CC1 | 2.19% (inactive)
CC(=O)c1ccc(OCC(=O)N2CCOCC2)cc1 | -0.62% (inactive)
c1ccc(-n2cc(CN3CCOCC3)c(-c3ccc4c(c3)OCCO4)n2)cc1 | 61.7% (active)
COCCOC(=O)c1sc(=S)n(CCOC)c1N | -3.44% (inactive)

Structure (SMILES) | inhibition
CC(=O)Nc1ccc(Oc2cc(NC(=O)c3cccc(F)c3)cc([N+](=O)[O-])c2)cc1 | 9% (inactive)
COc1cc(CN(CCN(C)C)Cc2ccccc2)cc(OC)c1 | 70% (active)
COc1ccccc1-c1nnc(SCCN2CCOCC2)n1C | 0.66% (inactive)
COc1ccc(-c2nnn(CC(=O)NCc3ccc(C)cc3)n2)cc1OC | 16.6% (inactive)
CCOc1cc(/C=C2\NC(=S)NC2=O)cc(Br)c1OC | 19.5% (inactive)
O=C1OCCN1c1ccc(Nc2nccc(-c3cc(N4CCOCC4)cc([N+](=O)[O-])c3)n2)cc1 | 0.11% (inactive)
CC(Oc1ccc(Br)cc1)C(=O)N/N=C/c1ccccc1O (centres undefined) | -6.74% (inactive)
COc1ccc(S(=O)(=O)N2CCN(CCNC(=O)c3ccc(-c4ccccc4)cc3)CC2)cc1 | 8.93% (inactive)
Cc1cnc(NCc2ccc3c(c2)OCO3)nc1NCCN1CCOCC1 | 16% (inactive)
Cc1ccc(Cl)c(OCCn2cnc3ccccc3c2=O)c1 | 10.1% (inactive)
CS(=O)(=O)N(Cc1ccccc1)c1ccccc1C(=O)N1CCCCCC1 | -12% (inactive)
CCCCCCOC(=O)c1ccc(-c2ccc(-c3ccc(C(=O)OCCCCCC)cc3)cc2)cc1 | 14.5% (inactive)
COc1ccc(-c2nc(N)c3[nH]cnc3n2)cc1 | -0.37% (inactive)
CCc1ccc(C(=O)CC(c2ccccc2)C2CCCCC2=O)cc1 (centres undefined) | 2.82% (inactive)
O=CN1CCN(Cc2ccccc2Cl)CC1 | 3.26% (inactive)
Cc1ccc(CNC(=O)Cn2ncc3c2-c2ccccc2OC3)cc1 | 4.23% (inactive)
COc1ccc(OC)c(CN2CCN(C3CCCCCC3)CC2)c1 | 49.2% (inactive)
COc1ccccc1N1CCN(C2CCN(Cc3ccccc3[N+](=O)[O-])CC2)CC1 | -2.11% (inactive)
CCOc1ccccc1N1CCN(CC2CC3C=CC2C3)CC1 (centres undefined) | 4.32% (inactive)
COc1ccc(C2=NN(c3nc(-c4ccccc4)c4cc(Cl)ccc4n3)C(c3ccc([N+](=O)[O-])cc3)C2)cc1 (centres undefined) | -4.92% (inactive)
CN(C)c1cccc(Nc2nccc(Nc3ccccc3)n2)c1 | -2.6% (inactive)
CCC(CO)NCC(O)COCc1ccc(Cl)cc1 (centres undefined) | -4.49% (inactive)
Clc1cccc(N2CCN(Cc3cccnc3)CC2)c1 | 49.8% (inactive)
CCc1ccc(NC(=O)CS(=O)CC(=O)NCCCc2ccccc2)cc1 (centres undefined) | 60.7% (active)

Structure (SMILES) | inhibition
NS(=O)(=O)c1ccc2nc(NC(=O)COc3ccccc3)sc2c1 | 5.22% (inactive)
CC(C)C[C@@H]1NC(=O)[C@@H]2C[C@H](NC(=O)Nc3c(Cl)cccc3Cl)CN2C1=O | 2.93% (inactive)
O=C(CN1CCN(CC(=O)c2ccco2)CC1)Nc1ccc(Cl)c(Cl)c1 | 65.2% (active)
CCOc1cc(CN2CCN(C(=O)c3ccccc3F)CC2)ccc1OC | 34.4% (inactive)
COc1ccc(-c2csc3nc(C)n(N)c(=O)c23)cc1OC | 14.4% (inactive)
O=C(c1cnn2c(C(F)(F)F)cc(-c3ccco3)nc12)N1CCN(C(c2ccccc2)c2ccccc2)CC1 | -6.87% (inactive)
CCN1CCN(CCCCOc2ccccc2F)CC1 | 63.7% (active)
COc1ccc(-c2cc(C(=O)OCC(=O)/C(C#N)=C(\C)N)c3ccccc3n2)cc1 | 7.78% (inactive)
COc1cc(-c2cc(C(N)=O)on2)ccc1O | 3.55% (inactive)
OCCOCCN1CCN(Cc2ccc(Cl)cc2)CC1 | 82.7% (active)
O=C1NC(=S)N(c2ccccc2)C(=O)/C1=C/c1ccc(I)o1 | 59.5% (active)
COCC(=O)Nc1ccc2nc(C)n(-c3ccc(F)cc3)c(=O)c2c1 | -0.07% (inactive)
Oc1c(C(c2ccccn2)N2CCOCC2)ccc2cccnc12 (centres undefined) | 75.7% (active)
Cc1ccc(OCCCNCCN)c(Br)c1 | 5.41% (inactive)
CN(C)CCCNC(=O)C(=O)Nc1ccccc1F | -6.25% (inactive)
O=S(=O)(NC1CCCC1)c1ccc(-c2ccc(S(=O)(=O)NC3CCCC3)cc2)cc1 | -2.79% (inactive)
C/C(=N\NC(=O)C(O)c1ccccc1)c1ccc2c(c1)CCCC2 (centres undefined) | -5.38% (inactive)
O=C(O)CCCCCNC(=O)/C(=C\c1ccco1)NC(=O)c1ccccc1 | 52.3% (active)
O=C1c2ccccc2-c2ccc(-c3nc(-c4ccccc4)[nH]c3-c3ccccc3)cc21 | -1.27% (inactive)
O=S(=O)(NCC(c1ccc2c(c1)OCO2)N1CCOCC1)c1cccs1 (centres undefined) | 1.27% (inactive)
O=C1NC(c2ccccc2[N+](=O)[O-])C(C(=O)c2cccs2)C(O)(C(F)(F)F)N1 (centres undefined) | 58.9% (active)
N#C/C(=C/c1ccc(S(=O)(=O)c2ccc(Cl)cc2)cc1)c1nc2ccccc2[nH]1 | -16.9% (inactive)
COc1cc(N2CCOCC2)ccc1Nc1cc(Nc2ccccc2C(N)=O)ccn1 | 21.1% (inactive)
COc1ccc(C(=O)NC(NC(=O)c2ccc(OC)cc2)c2cccc(OC)c2)cc1 | 9.45% (inactive)

Structure (SMILES) | inhibition
CCCCCCOC(=O)c1cc(C(=O)OCCCCCC)c(C)nc1C | 55.6% (active)
Cc1ccc(OCCCCNC(C)(C)C)cc1C | 1.35% (inactive)
COc1ccccc1N1C(=O)NC(=O)/C(=C/c2cc(OC)c(O)c([N+](=O)[O-])c2)C1=O | -6.01% (inactive)
O=C1C(=O)N(Cc2cccnc2)C(c2ccncc2)/C1=C(\O)c1ccccc1 (centres undefined) | 11.9% (inactive)
O=C1N[C@H](Cc2ccccc2)C(=O)N2CCN(C(=O)Oc3ccccc3)C[C@H]12 | -5.43% (inactive)
COc1ccc(CNCC2CN(CC(C)C)CCO2)cc1 (centres undefined) | 54.3% (active)
CNCC(O)c1ccc(O)c(O)c1 (centres undefined) | 83.8% (active) and -4.84% (inactive) and -7.17% (inactive)
COC(=O)C1(C)NC(c2ccc(C)cc2)C2C(=O)N(c3ccc(C)cc3)C(=O)C21 (centres undefined) | 10.8% (inactive)
COc1cc(C(=O)/C(=C/c2ccccc2F)c2nc3ccccc3o2)cc(OC)c1OC | 5.52% (inactive)
O=C(CC1OC(=O)c2ccccc21)OCC(=O)c1ccc(F)cc1 (centres undefined) | 18.3% (inactive)
Nc1nc(NCCO)cc(Nc2ccc(C(F)(F)F)cc2)n1 | -1.49% (inactive)
C/C(=N/NC(=O)Cc1cccs1)c1ccc(Br)cc1 | 7.44% (inactive)
Cc1n[nH]c(=O)nc1N/N=C/c1cccs1 | 86.2% (active)
O=C(c1ccc2c(c1)C(=O)N(Cc1cccnc1)C2=O)c1ccc2c(c1)C(=O)N(Cc1cccnc1)C2=O | 104% (active)
CCCCOc1ccc(OC(=O)c2ccc(-c3ccc(CC)cn3)cc2)cc1 | -0.56% (inactive)
CC(C)[C@@H](C(=O)OCC(=O)Nc1cccnc1Cl)N1C(=O)c2ccccc2C1=O | -1.46% (inactive)
CC1CN(c2ccc(/C=C(\C#N)c3nc4ccccc4[nH]3)o2)CC(C)O1 (centres undefined) | -14.4% (inactive)
CCN(CCCNC(=O)Cn1c(=O)[nH]c2ccccc2c1=O)c1cccc(C)c1 | -6.52% (inactive)
Cc1cn2c(=O)c(C(=O)Nc3ccc(Br)c(C)c3)cnc2s1 | 3.85% (inactive)
Cc1ccc(C(=O)NNC(=O)C2Cc3ccccc3CN2C(=O)c2ccco2)cc1 (centres undefined) | 3.81% (inactive)
CCc1ccccc1NC(=O)c1ccc(F)c(S(=O)(=O)NCc2ccc3c(c2)OCO3)c1 | 10.2% (inactive)
CCC(C(=O)N1CCN(C(=O)C(CC)c2ccccc2)CC1)c1ccccc1 (centres undefined) | 6.26% (inactive)
